The source of these data is PubChem BioAssay AID588351 (The Scripps Research Institute Molecular Screening Center, 2011).

Screen size: about 1,900 compounds; about 1,600 (84%) were called active.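 Rule for the calls: active = mean activation above a set limit taken from the primary screen (cut at about 8% in these data); inactive = the rest.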 The set was probably picked from earlier hits. A selection follows.

The nature of this test: frataxin promoter-driven luciferase activation – cell-based, luminescence, HEK293 lucGAA850, triplicate, confirmation (AID 588351).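 Note: 0% = DMSO wells and 100% = 10 µM SAHA wells.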 The following applies: HEK293 lucGAA850 FXN promoter luciferase reporter, 24 h; at 6 µM; stronger effect = higher value; 100% = activation by SAHA. For orientation: A reporter such as luciferase makes a cellular process visible.
`Cc1ccc(NC(=O)c2sc3nc(N)c(C#N)cc3c2N)cc1`: the activation is 27.4% (active). Turning to `O=C1[C@H]2[C@@H](c3ccc(F)cc3)N3C(=O)N(c4ccc(C(F)(F)F)cc4)C(=O)[C@@]3(Cc3ccccc3)[C@H]2C(=O)N1C1CCCCC1`, the activation was 16.2% (active). As for `CC1(Cc2cccc(C#N)c2)C(=O)Nc2ccc(-c3cccc(C(F)(F)F)c3)cc21` (centres undefined), the figure is 10.7% (active); as for `CC(C)c1ccc(NS(=O)(=O)c2cn(C)c(=O)n(C)c2=O)cc1`, 5.44% (inactive). Consider `CCCCn1c(SCC(=O)NCCc2ccc(OC)c(OC)c2)nc2c1c(=O)n(C)c(=O)n2C`, for which the activation is 8.75% (active). As for `O=C(NCc1ccco1)c1ccc(Cn2c(=O)c3sccc3n(Cc3ccc(F)cc3)c2=O)cc1`, the figure is 6.19% (inactive); as for `COC(=O)c1ccc(CSc2nc3ccccc3c(=O)n2-c2cccc(OC)c2)o1`, 16.6% (active); as for `COc1cccc(Nc2nc(N)c([N+](=O)[O-])c(NCc3ccco3)n2)c1`, 22.8% (active). `CC(C)CCC(C)NC(=O)c1ccc2nccnc2c1` (centres undefined): the activation is 25.6% (active).

On to `O=C(NC1CCCC1)c1cc(-c2ccccc2)on1`, for which the activation was 67.8% (active).

Regarding `Cc1ccc(-c2nc3ccccc3[nH]c2=O)cc1`, the activation was 29.2% (active). As for `CN(C)[C@@H]1C(=O)C(C(N)=O)=C(O)[C@@]2(O)C(=O)C3=C(O)c4c(O)ccc(Cl)c4[C@@H](O)[C@H]3C[C@@H]12`, the figure is 15.3% (active); as for `O=C(Nc1nnc(S(=O)(=O)N2CCCCCC2)s1)c1cccc(Br)c1`, 16.8% (active).

Regarding `O=c1oc2ccccc2cc1-c1csc(Nc2ccc(O)cc2)n1`, the activation is 44.3% (active). As for `CN(C)C(=S)N=c1ssc(=S)n1Cc1ccco1`, the figure is 32.8% (active). In the case of `Cc1cc(C)nc(S/C=C/C(=O)c2ccccc2)n1`, the activation was -19% (inactive). As to `CC[C@]1(C(=O)OC)[C@H]2C(=O)N(Cc3ccccc3)C(=O)[C@H]2[C@H]2CN=C(SCc3ccccc3)N21`, the activation is 6.5% (inactive).

In the case of `CC(C)(C)C(=O)c1cnc(Nc2ccccc2)s1`, the activation was 49.2% (active). For the compound `COc1ccc(NC(=O)CSc2nc(SC)ns2)c(OC)c1`, the activation is 40.6% (active).

`COc1ccc(Cl)cc1NC(=O)CN(C)C(=O)CCCc1c[nH]c2ccccc12`: the activation is 9.95% (active). `Cc1ccc2cc(/C=N/Nc3ccc(C(=O)O)cc3)c(Cl)nc2c1`: the activation was 44.5% (active).

Turning to `c1ccc(-c2cc(-c3ccccc3)[nH]n2)cc1`, the activation is 43% (active). The same measure for `CCOC(=O)c1cc2cc(C)ccc2[nH]1`: 29.5% (active); for `Cc1ccc(C2Nc3cccc4cccc(c34)N2)cc1`: 12.4% (active). For `CN(C)S(=O)(=O)c1ccc2oc(SCC(=O)Nc3ccccc3F)nc2c1`, the activation was 44.6% (active). The same measure for `Cn1c(CCN2CCCCCC2)nc2cc(NC(=O)Nc3ccccc3)ccc21`: 32.6% (active). With `Cc1ccccc1Nc1c([N+](=O)[O-])ccc2nonc12`, the activation is 17% (active).

On to `CC1(C(=O)N/N=C/c2cc3c(cc2Br)OCO3)CC1(Br)Br` (centres undefined), for which the activation is 15.3% (active).

Regarding `O=C(Nc1ccc2c(c1)OCCO2)c1cnccn1`, the activation was 25.8% (active). As for `COc1ccccc1N1CCN(C(=O)c2cc(-c3ccc(Br)cc3)on2)CC1`, the figure is 2.35% (inactive); as for `N#CC1=C(SCc2ccc(C#N)cc2)N=C(N)C(c2nc(-c3ccccc3)cs2)C12CCCCC2` (centres undefined), 17.6% (active). As for `CC[C@@]12C(=O)N(c3ccccc3)C(=O)N1[C@H](c1ccc(Br)cc1)[C@@H]1C(=O)N(C(C)(C)C)C(=O)[C@@H]12`, the figure is 11.1% (active). The same measure for `CSc1nc(N)c(C#N)c(-c2ccccc2Cl)c1C#N`: 21.1% (active); for `COc1ccc(/C=C/C(=O)Nc2ccc(C34CC5CC(CC(O)(C5)C3)C4)cc2)cc1OC`: 44.5% (active).

`Cc1nnc(Sc2nc3c(c(=O)[nH]c(=O)n3C)n2Cc2ccccc2)s1`: the activation is 5.05% (inactive). Regarding `O=c1[nH]cnc2c1c(-c1ccccc1)cn2-c1ccc(F)cc1`, the activation was 9.89% (active). As for `CCCNC(=O)c1c(Cl)cnn1-c1ccc(C)cc1`, the figure is 31.2% (active). With `CC(C)(C)N1C(=O)[C@H]2[C@@H](c3ccc(Br)cc3)N3C(=O)N(c4cccc(Cl)c4)C(=O)[C@@]3(C)[C@H]2C1=O`, the activation is 6.82% (inactive). The same measure for `Cc1noc(C)c1-c1ccc2ncnc(NC(C)c3ccco3)c2c1` (centres undefined): 20.1% (active).
